Records with an inconclusive call do not appear. Activity calls are given as the source filed them. Unless noted, the call rests on the fitted dose curve.
Columns and labels:
[1] = Nuclear factor erythroid 2-related factor 2/antioxidant responsive element (Nrf2/ARE) small molecule agonists: qHTS cell viability counter screen in human keratinocytes (AID 1919968; active means well fitted curve in the direction sought with a large enough effect in the repeat runs; an effect the other way counts as inactive or inconclusive; further: nearly all actives have a fitted effect of over 55% in size)
Method in brief: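 Cells of the KeratinoSens line were plated at 1,500 per well and left for 5 h before compound transfer from DMSO stocks. After a 23 h incubation (37 C, 5% CO2), CellTiter-Fluor was added. Signal was taken as fluorescence intensity 1 h later.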

[2] = molecular target: Gonadotropin-releasing hormone receptor (Homo sapiens) (UniProt P30968); assay: Human gonadotropin-releasing hormone receptor (GnRHR) small molecule agonists, calcium flux assay in GnRHR-HEK293 cells (AID 1920063); further: nearly all actives have a fitted effect of over 35% in size
Method in brief: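 Compounds dissolved in DMSO are pin-transferred onto dye-loaded GnRHR-HEK293 cells, which were seeded 18 h before at 37 C/5% CO2. Calcium signal is read as fluorescence intensity at 1 s intervals for 3 min.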

[3] = molecular target: KiSS-1 receptor (Homo sapiens) (UniProt Q969F8); assay: Human kisspeptin (KISS1R) small molecule agonists, calcium flux assay in KISS1R-HEK293 cells (AID 1920064; active means well fitted curve in the direction sought with a large enough effect in the repeat runs; an effect the other way counts as inactive or inconclusive)
Method in brief: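 Cell line: HEK293, stable human KISS1R. Dye loading 1 h at 37 C after 18 h culture. Read: kinetic fluorescence, 480/540 nm, 3 min at 1 s intervals.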

[4] = G protein-coupled receptor (GPCR) small molecule agonists, calcium flux assay: HEK293 wild type cell line counter screen (AID 1920065)
Method in brief: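 Tox21 10K compounds, 15 concentrations each in triplicate, pin-transferred in DMSO onto dye-loaded cells; kinetic read at 480/540 nm for 3 min, 1 s intervals.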

[5] = p53 small molecule agonists, cell-based qHTS assay with human liver microsomes: qHTS cell viability counter screen (AID 1963579); further: nearly all actives have a fitted effect of over 45% in size
Method in brief: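 Cytotoxicity counter screen: p53RE-bla, 4,000 cells/well; 5 h settle, 37 C/5% CO2; cpd + HLM 0.5 mg/mL + NADPH 0.5 mg/mL (final); 16 h, 37 C; CellTiter-Glo, 30 min RT, luminescence.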

[6] = p53 small molecule agonists, cell-based qHTS assay with rat liver microsomes: qHTS cell viability counter screen (AID 1963580); further: nearly all actives have a fitted effect of over 45% in size
Method in brief: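 Counter screen for cytotoxicity under metabolic activation: rat liver microsomes and NADPH, 0.5 mg/mL final each, added with compounds to p53RE-bla HCT-116 cells; 16 h at 37 C, then ATP luminescence read.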

[7] = p53 small molecule agonists, cell-based qHTS assay: qHTS cell viability counter screen (AID 1963581); further: nearly all actives have a fitted effect of over 45% in size
Method in brief: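 ATP content measured by luminescence in HCT-116 p53RE-bla cells treated 16 h at 37 C, same wells as the reporter screen.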

[8] = cAMP Responsive Elements (CRE) small molecule antagonists, cell-based qHTS assay (AID 1963591; active means well fitted inhibition curve with a large enough effect in the signal ratio in the repeat runs, not every such curve was filed as active; the % refers to the signal ratio)
Method in brief: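 First, CRE-bla HEK293T cells settled 18 h at 37 C. Next, compound and 0.25 uM final NKH477 were applied for 3 h. Last, LiveBLAzer B/G substrate was loaded for 2 h at room temperature.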

[9] = molecular target: Beta-2 adrenergic receptor (Homo sapiens) (UniProt P07550); assay: Adrenergic beta2 receptor (ADRB2) small molecule antagonists, cell-based qHTS assay (AID 1963592); further: series mostly up to about 92 µM; nearly all actives have a fitted effect of over 50% in size
Method in brief: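 Assay format: CHO-ADRB2 cells, 18-20hr seeding at 37C/5% CO2, then compound plus 1nM isoproterenol agonist mix for 0.5hr RT. Homogeneous time-resolved fluorescence cAMP detection after 1hr, expressed as 665/615 nm ratio.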

[10] = molecular target: Beta-2 adrenergic receptor (Homo sapiens) (UniProt P07550); assay: Adrenergic beta2 receptor (ADRB2) small molecule agonists, cell-based qHTS assay (AID 1963593);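 further: CHO cells stably overexpressing human ADRB2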
Method in brief: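 CHO cells stably over-expressing ADRB2 were plated overnight at 37C, then dosed with compounds plus a stimulation mix containing 100uM IBMX and 25uM Ro-20-1724 for 0.5hr at room temperature. cAMP was measured by HTRF competition, 1hr.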

[11] = molecular target: D(2) dopamine receptor (Homo sapiens) (UniProt P14416); assay: Dopamine D2 receptor (DRD2) small molecule agonists, cell-based qHTS assay (AID 1963594); further: nearly all actives have a fitted effect of over 35% in size
Method in brief: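 HEK293 cells stably expressing DRD2 were cultured 24 h at 37 C, then given Ro20-1724 (0.1 mM final) and compounds for 10 min at room temperature. NKH477 (200nM) was then added for 30 min. cAMP was read by HTRF.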

[12] = molecular target: D(2) dopamine receptor (Homo sapiens) (UniProt P14416); assay: Dopamine D2 receptor (DRD2) small molecule antagonists, cell-based qHTS assay (AID 1963595; active means well fitted inhibition curve with a large enough effect in the signal ratio in the repeat runs, with a control signal flat; the % refers to the signal ratio)
Method in brief: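 Cells were plated and grown for 24 h at 37 °C. Ro20-1724 (0.1 mM final) went in first, then compound for 10 min. NKH477 (200 nM) with quinpirole (12 nM) followed for 30 min at RT, then HTRF detection reagents for 1 h.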

[13] = molecular target: 5-hydroxytryptamine receptor 2A (Homo sapiens) (UniProt P28223); assay: 5-hydroxytryptamine receptor 2A (HTR2A) small molecule antagonists, cell-based qHTS assay (AID 1963586); further: nearly all actives have a fitted effect of over 45% in size
Method in brief: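 CHO cells stably expressing human HTR2A were plated for 18 h at 37 C, then loaded with calcium dye for 1 h. Compounds were preincubated 5 min at room temperature before DOI (4 nM solution) was added. Kinetic fluorescence was read for 3 min.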

[14] = molecular target: 5-hydroxytryptamine receptor 2A (Homo sapiens) (UniProt P28223); assay: 5-hydroxytryptamine receptor 2A (HTR2A) small molecule agonists, cell-based qHTS assay (AID 1963587); further: nearly all actives have a fitted effect of over 30% in size
Method in brief: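 HTR2A-CHO cells, plated 18 h at 37 C/5% CO2, dye-loaded 1 h at 37 C; compounds in DMSO added by pin tool (agonist mode). Intracellular calcium flux read as kinetic fluorescence on FDSS over 2 min at 1 s intervals.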

[15] = molecular target: Muscarinic acetylcholine receptor M1 (Homo sapiens) (UniProt P11229); assay: Cholinergic receptor muscarinic 1 (CHRM1) small molecule agonists, cell-based qHTS assay (AID 1963589); further: nearly all actives have a fitted effect of over 35% in size
Method in brief: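 Homogeneous fluorescence calcium flux, agonist mode. Human M1-expressing CHO cells; compound dosed at 15 concentrations, three independent runs; signal sampled every 1 sec.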

[16] = cAMP Responsive Elements (CRE) small molecule agonists, cell-based qHTS assay (AID 1963590)
Method in brief: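 HEK 293T cells stably bearing CRE-bla were plated at 2,000 cells per well and rested 18 h. Compounds, positive controls or DMSO were added for 3 h at 37 C. LiveBLAzer B/G substrate was then loaded for 2 h at room temperature.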

[17] = molecular target: Muscarinic acetylcholine receptor M1 (Homo sapiens) (UniProt P11229); assay: Cholinergic receptor muscarinic 1 (CHRM1) small molecule antagonists, cell-based qHTS assay (AID 1963588); further: nearly all actives have a fitted effect of over 40% in size
Method in brief: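 Compounds were tested at 15 concentrations in three independent runs. Dye-loaded CHRM1-CHO cells were exposed 5 min at room temperature before stimulation by acetylcholine added at 50nM. Intracellular calcium was read kinetically on FDSS for 3 min.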

[18] = p53 small molecule agonists, cell-based qHTS assay (AID 1963582; active means well fitted activation curve with a large enough effect in the signal ratio in the repeat runs, not every such curve was filed as active; the % refers to the signal ratio)
Method in brief: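 16 h compound exposure (37 C) of p53 response element–bla cells, preceded by 5 h recovery at 37 C/5% CO2; read-out via LiveBLAzer B/G FRET substrate, 2 h RT, fluorescence intensity.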
On the % scale 0 is the no-effect control and ±100 the full control effect.

D(2) dopamine receptor (Homo sapiens), sequence (P14416 whole entry, looked up): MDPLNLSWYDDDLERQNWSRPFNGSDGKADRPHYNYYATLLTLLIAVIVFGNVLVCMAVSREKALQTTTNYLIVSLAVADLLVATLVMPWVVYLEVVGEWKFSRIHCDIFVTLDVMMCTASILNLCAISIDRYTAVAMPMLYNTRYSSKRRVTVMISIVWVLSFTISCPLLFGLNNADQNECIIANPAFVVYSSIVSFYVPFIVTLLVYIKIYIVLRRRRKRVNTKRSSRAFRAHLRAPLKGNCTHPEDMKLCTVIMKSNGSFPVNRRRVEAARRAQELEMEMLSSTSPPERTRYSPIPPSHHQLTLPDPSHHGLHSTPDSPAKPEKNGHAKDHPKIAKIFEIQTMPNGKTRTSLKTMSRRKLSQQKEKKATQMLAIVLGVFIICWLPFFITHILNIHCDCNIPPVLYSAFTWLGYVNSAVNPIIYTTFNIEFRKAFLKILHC
Beta-2 adrenergic receptor (Homo sapiens), sequence (P07550 whole entry, looked up): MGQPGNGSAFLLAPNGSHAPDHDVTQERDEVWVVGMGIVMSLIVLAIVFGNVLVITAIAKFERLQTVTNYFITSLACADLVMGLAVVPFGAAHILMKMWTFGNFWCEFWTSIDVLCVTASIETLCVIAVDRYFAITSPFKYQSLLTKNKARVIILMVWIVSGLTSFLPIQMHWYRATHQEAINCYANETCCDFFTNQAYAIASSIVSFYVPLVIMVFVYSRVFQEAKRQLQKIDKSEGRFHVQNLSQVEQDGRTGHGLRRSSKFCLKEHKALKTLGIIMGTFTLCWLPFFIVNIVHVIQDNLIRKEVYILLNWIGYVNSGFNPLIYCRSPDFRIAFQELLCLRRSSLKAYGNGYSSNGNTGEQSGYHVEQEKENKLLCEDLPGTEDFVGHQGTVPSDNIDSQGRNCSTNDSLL
KiSS-1 receptor (Homo sapiens), sequence (Q969F8 whole entry, looked up): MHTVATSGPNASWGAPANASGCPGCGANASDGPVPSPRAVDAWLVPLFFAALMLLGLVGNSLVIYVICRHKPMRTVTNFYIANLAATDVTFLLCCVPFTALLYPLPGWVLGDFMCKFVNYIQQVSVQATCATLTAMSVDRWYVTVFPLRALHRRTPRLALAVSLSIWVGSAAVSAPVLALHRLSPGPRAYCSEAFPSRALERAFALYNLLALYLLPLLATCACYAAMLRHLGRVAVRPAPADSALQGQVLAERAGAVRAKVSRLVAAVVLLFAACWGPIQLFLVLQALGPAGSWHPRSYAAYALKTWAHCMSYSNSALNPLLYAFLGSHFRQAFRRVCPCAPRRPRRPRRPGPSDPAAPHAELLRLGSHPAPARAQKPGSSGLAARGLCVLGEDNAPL
Gonadotropin-releasing hormone receptor (Homo sapiens), sequence (P30968 whole entry, looked up): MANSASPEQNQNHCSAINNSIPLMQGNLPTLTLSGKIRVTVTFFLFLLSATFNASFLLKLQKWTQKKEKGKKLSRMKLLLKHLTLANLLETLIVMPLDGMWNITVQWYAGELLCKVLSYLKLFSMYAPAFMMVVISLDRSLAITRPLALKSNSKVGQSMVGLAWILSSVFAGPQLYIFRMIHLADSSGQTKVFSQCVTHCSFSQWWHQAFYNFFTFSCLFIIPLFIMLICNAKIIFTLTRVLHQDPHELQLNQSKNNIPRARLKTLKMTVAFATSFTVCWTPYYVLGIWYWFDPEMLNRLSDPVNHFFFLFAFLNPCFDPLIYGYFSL
Muscarinic acetylcholine receptor M1 (Homo sapiens), sequence (P11229 whole entry, looked up): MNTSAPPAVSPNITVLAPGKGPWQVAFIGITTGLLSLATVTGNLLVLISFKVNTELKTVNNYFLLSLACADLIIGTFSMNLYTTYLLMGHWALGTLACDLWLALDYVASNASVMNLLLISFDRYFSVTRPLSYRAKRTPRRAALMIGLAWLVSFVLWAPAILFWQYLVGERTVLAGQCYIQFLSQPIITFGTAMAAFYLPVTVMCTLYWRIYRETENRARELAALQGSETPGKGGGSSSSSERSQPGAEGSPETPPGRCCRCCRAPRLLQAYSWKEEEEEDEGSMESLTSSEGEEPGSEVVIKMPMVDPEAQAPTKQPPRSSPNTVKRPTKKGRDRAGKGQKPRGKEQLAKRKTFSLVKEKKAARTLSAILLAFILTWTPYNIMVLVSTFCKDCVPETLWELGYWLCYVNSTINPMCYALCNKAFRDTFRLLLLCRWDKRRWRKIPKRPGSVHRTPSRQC
5-hydroxytryptamine receptor 2A (Homo sapiens), sequence (P28223 whole entry, looked up): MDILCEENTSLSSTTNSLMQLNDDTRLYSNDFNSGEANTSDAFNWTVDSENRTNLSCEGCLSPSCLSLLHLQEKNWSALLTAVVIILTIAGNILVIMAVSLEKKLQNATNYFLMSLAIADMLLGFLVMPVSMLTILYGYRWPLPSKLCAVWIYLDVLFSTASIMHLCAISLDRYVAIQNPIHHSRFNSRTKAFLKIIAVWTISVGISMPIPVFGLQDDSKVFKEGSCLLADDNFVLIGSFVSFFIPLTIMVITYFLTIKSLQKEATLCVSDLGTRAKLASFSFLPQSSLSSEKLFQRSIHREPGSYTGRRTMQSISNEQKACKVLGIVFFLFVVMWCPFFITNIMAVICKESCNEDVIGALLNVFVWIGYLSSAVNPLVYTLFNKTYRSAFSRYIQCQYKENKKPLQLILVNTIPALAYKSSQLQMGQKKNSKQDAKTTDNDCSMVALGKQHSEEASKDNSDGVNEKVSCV

CC(=O)Nc1ccc2c(c1)Cc1ccccc1-2
inactive: Potency [1] | Potency [2] | Potency [3] | Potency [4] | Potency [5] | Potency [6] | Potency [7] | Potency [8] | Potency [9] | Potency [10] | Potency [11] | Potency [12]

CNC(=O)Oc1cccc(C(C)C)c1
inactive: Potency [1] | Potency [2] | Potency [3] | Potency [4] | Potency [6] | Potency [7] | Potency [13] | Potency [14] | Potency [15] | Potency [16] | Potency [8] | Potency [9] | Potency [10] | Potency [11] | Potency [12]

CCOP(O)OCC
inactive: Potency [1] | Potency [2] | Potency [3] | Potency [4] | Potency [5] | Potency [7] | Potency [13] | Potency [14] | Potency [17] | Potency [15] | Potency [16] | Potency [8] | Potency [9] | Potency [10] | Potency [11] | Potency [12]

O=[N+]([O-])[O-].[Tl+]
inactive: Potency [1] | Potency [2] | Potency [3] | Potency [4] | Potency [5] | Potency [7] | Potency [13] | Potency [14] | Potency [17] | Potency [15] | Potency [16] | Potency [8] | Potency [9] | Potency [12]

O=CC=O
inactive: Potency [1] | Potency [2] | Potency [3] | Potency [4] | Potency [5] | Potency [6] | Potency [7] | Potency [13] | Potency [17] | Potency [15] | Potency [16] | Potency [8] | Potency [9] | Potency [11] | Potency [12]

CCOP(=S)(OCC)OC(Cl)C(Cl)(Cl)Cl (stereo not given)
inactive: Potency [1] | Potency [2] | Potency [3] | Potency [4] | Potency [5] | Potency [6] | Potency [7] | Potency [18] | Potency [14] | Potency [17] | Potency [15] | Potency [16] | Potency [8] | Potency [9] | Potency [11] | Potency [12]

CC(=O)[O-].CC(=O)[O-].CC(=O)[O-].[Sb+3]
inactive: activity change, negative = cytotoxicity [1] 0.851% [at 3.27 µM] | activity change [2] 0.655% [at 2.04 µM, active compounds read high] | activation [3] 14% [at 2.72 µM] | activation [4] -0.454% [at 2.04 µM] | activity change, negative = cytotoxicity [5] 0.868% [at 2.33 µM] | activity change, negative = cytotoxicity [6] -3.59% [at 2.33 µM] | activity change, negative = cytotoxicity [7] 11.8% [at 2.33 µM] | activity, negative = inhibition [13] 0.713% [at 2.12 µM] | activation [14] -0.125% [at 2.65 µM] | activity, negative = inhibition [17] 9.52% [at 2.17 µM] | activation [15] -0.154% [at 2.72 µM] | activation [16] -0.0591% [at 3.27 µM] | activity change, negative = inhibition [8] -4.85% [at 3.27 µM] | activity change, negative = inhibition [9] -10.7% [at 3.27 µM] | activation [11] 0.942% [at 3.27 µM] | activity change, negative = inhibition [12] -1.4% [at 3.28 µM]

CC(=O)[O-].[Tl+]
inactive: Potency [1] | Potency [2] | Potency [3] | Potency [4] | Potency [5] | Potency [6] | Potency [13] | Potency [14] | Potency [17] | Potency [15] | Potency [16] | Potency [9] | Potency [11]

CCCCn1cc[n+](C)c1 (tested in a mixture with another compound)
inactive: Potency [1] | Potency [2] | Potency [3] | Potency [4] | Potency [5] | Potency [6] | Potency [7] | Potency [14] | Potency [17] | Potency [15] | Potency [16] | Potency [9] | Potency [12]
